Common to all, as to experiment: DAPPL (digital affinity profiling via proximity ligation, sequencing); 10 mM Tris-HCl pH 7.5, 50 mM NaCl, 1 mM DTT, 4% glycerol, room temperature, 30 min; GST-TFs on glutathione beads, 16-mer random dsDNA library, 0.1% formaldehyde crosslink after washing; high values mean tight binding
The target in assay [1] is T1, FLI1 (Homo sapiens, UniProt Q01543 1-452).
T1 sequence: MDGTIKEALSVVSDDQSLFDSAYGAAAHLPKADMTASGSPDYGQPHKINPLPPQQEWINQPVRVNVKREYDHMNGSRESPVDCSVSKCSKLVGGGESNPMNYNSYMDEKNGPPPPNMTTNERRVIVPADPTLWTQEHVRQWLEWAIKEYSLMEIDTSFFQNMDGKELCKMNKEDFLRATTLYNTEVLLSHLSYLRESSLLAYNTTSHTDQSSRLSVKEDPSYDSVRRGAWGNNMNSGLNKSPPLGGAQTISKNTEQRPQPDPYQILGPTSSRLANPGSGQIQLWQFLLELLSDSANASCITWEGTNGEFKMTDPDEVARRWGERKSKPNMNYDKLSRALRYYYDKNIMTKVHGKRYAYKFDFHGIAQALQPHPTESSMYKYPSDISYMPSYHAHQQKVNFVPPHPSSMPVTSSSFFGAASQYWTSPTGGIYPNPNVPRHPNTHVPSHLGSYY
The following applies: protein: recombinant; tags: N-terminal GST; dsDNA, one strand shown. Summed up: (§1)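 Beads coated with glutathione captured GST-fused human transcription factors that had been expressed in yeast, and the factors were then given DNA barcodes and pooled with a tag-only sample. The pools were incubated with 200 nmole of a random double-stranded 16-mer DNA library in Tris/NaCl/DTT/glycerol buffer for 30 min at room temperature, washed, crosslinked with 0.1% formaldehyde and proximity-ligated with BsaI/T4 ligase at 37 °C for 1 h. PCR amplification and Illumina NextSeq500 sequencing came last. Binding signal is each hexamer's read frequency for a factor divided by its frequency for the tag-only sample.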

The target in assay [2] is T2, ELK1 (Homo sapiens, UniProt P19419 1-428).
T2 sequence: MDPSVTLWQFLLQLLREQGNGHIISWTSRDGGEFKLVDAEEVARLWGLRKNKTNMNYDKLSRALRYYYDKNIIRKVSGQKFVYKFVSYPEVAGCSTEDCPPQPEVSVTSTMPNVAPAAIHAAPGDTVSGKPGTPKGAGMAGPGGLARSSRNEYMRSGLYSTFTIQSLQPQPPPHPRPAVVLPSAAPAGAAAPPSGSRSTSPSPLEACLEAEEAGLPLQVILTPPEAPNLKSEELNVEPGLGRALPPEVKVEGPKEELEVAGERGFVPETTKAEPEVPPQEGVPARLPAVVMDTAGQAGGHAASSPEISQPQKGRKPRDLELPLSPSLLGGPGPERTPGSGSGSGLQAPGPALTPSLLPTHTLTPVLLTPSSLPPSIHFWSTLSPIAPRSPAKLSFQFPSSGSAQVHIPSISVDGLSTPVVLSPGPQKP
As to conditions: protein: recombinant; tags: N-terminal GST; dsDNA, one strand shown. Summed up: as §1

In assay [3] the target is T3, GABPA (Homo sapiens, UniProt Q06546 1-454).
T3 sequence: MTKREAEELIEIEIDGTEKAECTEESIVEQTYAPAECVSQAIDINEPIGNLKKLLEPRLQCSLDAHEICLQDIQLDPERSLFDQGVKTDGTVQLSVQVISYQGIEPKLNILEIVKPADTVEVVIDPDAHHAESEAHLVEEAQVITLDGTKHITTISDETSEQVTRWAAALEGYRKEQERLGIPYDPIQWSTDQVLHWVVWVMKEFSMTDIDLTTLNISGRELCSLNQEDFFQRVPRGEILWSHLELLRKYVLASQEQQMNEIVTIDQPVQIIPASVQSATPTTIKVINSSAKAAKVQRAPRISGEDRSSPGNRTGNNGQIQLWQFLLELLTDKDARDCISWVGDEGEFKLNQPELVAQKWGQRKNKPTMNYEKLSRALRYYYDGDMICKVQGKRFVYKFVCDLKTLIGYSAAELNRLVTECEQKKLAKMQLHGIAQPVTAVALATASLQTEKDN
As to conditions: protein: recombinant; tags: N-terminal GST; dsDNA, one strand shown. Summed up: as §1

Assay [4] addresses T4, ERG (Homo sapiens, UniProt P11308 1-479).
T4 sequence: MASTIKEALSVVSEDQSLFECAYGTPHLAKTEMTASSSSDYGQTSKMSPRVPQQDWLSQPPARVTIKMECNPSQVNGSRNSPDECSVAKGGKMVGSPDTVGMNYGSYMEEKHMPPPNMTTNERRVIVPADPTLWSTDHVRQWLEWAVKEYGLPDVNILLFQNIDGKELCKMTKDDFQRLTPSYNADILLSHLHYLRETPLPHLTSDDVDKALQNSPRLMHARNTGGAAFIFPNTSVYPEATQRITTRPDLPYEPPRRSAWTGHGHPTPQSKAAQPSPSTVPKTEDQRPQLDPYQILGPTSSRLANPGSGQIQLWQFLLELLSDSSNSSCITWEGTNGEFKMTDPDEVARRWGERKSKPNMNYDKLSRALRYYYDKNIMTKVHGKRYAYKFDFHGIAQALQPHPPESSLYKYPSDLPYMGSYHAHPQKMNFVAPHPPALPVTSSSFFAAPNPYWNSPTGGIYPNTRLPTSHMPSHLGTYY
The following applies: protein: recombinant; tags: N-terminal GST; dsDNA, one strand shown. Put shortly:
as §1

Assay [5] has as its target ELF1 (Homo sapiens, UniProt P32519 1-619). As to conditions: protein: recombinant; tags: N-terminal GST; dsDNA, one strand shown. Summed up: as §1
In assay [6] the target is T5, EHF (Homo sapiens, UniProt Q9NZC4 1-300).
T5 sequence: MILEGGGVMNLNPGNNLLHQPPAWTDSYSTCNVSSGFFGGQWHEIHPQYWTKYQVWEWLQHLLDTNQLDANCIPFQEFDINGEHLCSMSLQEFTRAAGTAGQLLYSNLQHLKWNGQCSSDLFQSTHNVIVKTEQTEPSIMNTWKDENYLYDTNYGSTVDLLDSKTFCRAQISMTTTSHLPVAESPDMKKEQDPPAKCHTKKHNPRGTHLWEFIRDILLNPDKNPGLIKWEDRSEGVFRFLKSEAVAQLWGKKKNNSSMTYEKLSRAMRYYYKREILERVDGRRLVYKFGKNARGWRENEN
As to conditions: protein: recombinant; tags: N-terminal GST; dsDNA, one strand shown. Summed up:
as §1

Assay [7] addresses SPI1 (Homo sapiens, UniProt P17947 1-270). As to conditions: protein: recombinant; tags: N-terminal GST; dsDNA, one strand shown. Put shortly: as §1
Assay [8] has as its target SPIB (Homo sapiens, UniProt Q01892 1-262). As to conditions: protein: recombinant; tags: N-terminal GST; dsDNA, one strand shown. Summed up: as §1
Assay [9] addresses T6, ELK3 (Homo sapiens, UniProt P41970 1-407).
T6 sequence: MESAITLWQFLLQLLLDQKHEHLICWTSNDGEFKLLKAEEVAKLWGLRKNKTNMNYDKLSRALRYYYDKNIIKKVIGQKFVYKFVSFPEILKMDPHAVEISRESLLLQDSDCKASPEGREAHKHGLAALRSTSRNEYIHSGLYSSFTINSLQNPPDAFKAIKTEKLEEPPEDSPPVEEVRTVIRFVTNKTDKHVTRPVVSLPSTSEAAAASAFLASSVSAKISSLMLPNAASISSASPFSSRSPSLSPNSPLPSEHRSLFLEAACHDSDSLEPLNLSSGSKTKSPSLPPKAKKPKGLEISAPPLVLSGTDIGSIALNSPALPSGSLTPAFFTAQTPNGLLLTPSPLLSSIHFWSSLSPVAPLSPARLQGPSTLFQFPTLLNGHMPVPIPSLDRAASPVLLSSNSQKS
As to conditions: protein: recombinant; tags: N-terminal GST; dsDNA, one strand shown. Put shortly: as §1

Assay [10] has as its target T7, FEV (Homo sapiens, UniProt Q99581 1-238).
T7 sequence: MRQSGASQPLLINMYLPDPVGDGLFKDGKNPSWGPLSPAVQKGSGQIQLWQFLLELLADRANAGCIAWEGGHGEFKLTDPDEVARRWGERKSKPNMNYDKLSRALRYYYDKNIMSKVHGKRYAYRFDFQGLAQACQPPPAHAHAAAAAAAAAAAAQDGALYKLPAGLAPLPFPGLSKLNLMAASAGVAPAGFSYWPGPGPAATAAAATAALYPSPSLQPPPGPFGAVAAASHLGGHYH
As to conditions: protein: recombinant; tags: N-terminal GST; dsDNA, one strand shown. Summed up: as §1

The target of assay [11] is ETV5 (Homo sapiens, UniProt P41161 1-510). As to conditions: protein: recombinant; tags: N-terminal GST; dsDNA, one strand shown. Put shortly: as §1
Sequence of ETV5 (P41161 whole entry): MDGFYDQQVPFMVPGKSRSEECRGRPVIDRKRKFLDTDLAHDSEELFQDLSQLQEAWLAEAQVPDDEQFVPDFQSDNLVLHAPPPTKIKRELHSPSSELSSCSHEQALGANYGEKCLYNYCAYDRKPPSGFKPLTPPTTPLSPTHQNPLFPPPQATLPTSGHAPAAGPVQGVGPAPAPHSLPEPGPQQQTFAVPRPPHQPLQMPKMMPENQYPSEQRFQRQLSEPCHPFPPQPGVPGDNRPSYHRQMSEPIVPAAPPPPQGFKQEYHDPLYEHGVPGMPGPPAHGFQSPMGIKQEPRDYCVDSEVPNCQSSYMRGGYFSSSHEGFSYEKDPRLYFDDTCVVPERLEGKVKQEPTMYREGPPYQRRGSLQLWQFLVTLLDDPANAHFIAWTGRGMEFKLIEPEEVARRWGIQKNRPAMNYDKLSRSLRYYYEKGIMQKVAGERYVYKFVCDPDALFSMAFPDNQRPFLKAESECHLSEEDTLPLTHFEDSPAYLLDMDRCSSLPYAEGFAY
In assay [12] the target is HSF1 (Homo sapiens, UniProt Q00613 1-529). As to conditions: protein: recombinant; tags: N-terminal GST; chain copies: 3; dsDNA, one strand shown. Summed up:
as §1

For assay [13], the target named is T8, SPIC (Homo sapiens, UniProt Q8N5J4 1-248).
T8 sequence: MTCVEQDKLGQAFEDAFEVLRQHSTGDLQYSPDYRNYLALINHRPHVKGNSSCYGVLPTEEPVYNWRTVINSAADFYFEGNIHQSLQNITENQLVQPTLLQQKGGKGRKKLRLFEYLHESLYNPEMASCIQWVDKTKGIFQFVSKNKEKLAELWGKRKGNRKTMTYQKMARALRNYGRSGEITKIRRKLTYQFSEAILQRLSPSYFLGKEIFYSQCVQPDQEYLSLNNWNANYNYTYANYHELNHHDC
The following applies: protein: recombinant; tags: N-terminal GST; dsDNA, one strand shown. Summed up: as §1

The target in assay [14] is ELF4 (Homo sapiens, UniProt Q99607 1-663). The following applies: protein: recombinant; tags: N-terminal GST; dsDNA, one strand shown. Put shortly: as §1
Sequence of ELF4 (Q99607 whole entry): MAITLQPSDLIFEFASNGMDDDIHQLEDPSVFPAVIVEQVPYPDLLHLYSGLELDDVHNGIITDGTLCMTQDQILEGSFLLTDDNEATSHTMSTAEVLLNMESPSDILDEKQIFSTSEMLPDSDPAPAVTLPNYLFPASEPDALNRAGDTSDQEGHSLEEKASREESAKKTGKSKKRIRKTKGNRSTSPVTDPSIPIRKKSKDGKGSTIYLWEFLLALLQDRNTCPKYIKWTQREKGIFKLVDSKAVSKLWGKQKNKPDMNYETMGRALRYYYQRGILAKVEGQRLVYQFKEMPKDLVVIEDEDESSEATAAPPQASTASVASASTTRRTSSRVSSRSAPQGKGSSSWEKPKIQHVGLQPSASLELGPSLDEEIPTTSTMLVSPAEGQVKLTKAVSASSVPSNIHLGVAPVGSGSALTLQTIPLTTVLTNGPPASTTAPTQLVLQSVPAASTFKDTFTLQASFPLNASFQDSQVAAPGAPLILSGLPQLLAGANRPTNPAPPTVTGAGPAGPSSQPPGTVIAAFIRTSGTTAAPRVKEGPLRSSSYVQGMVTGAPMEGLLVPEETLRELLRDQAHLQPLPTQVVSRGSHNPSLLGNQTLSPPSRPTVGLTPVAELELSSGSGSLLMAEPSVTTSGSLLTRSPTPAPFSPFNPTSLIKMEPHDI
Assay [15] addresses T9, ETV2 (Homo sapiens, UniProt O00321 1-342).
T9 sequence: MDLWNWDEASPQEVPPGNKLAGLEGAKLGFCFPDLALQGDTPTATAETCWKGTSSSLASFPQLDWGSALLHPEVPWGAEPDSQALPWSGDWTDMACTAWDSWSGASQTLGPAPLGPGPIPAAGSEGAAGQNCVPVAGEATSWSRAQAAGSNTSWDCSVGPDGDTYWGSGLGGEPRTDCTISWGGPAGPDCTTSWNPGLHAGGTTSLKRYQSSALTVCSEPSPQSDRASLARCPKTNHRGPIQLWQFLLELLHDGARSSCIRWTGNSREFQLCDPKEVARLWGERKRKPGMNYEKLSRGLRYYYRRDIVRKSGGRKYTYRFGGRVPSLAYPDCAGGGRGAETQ
As to conditions: protein: recombinant; tags: N-terminal GST; dsDNA, one strand shown. Summed up:
as §1

Assay [16] deals with T10, ELF3 (Homo sapiens, UniProt P78545 1-371).
T10 sequence: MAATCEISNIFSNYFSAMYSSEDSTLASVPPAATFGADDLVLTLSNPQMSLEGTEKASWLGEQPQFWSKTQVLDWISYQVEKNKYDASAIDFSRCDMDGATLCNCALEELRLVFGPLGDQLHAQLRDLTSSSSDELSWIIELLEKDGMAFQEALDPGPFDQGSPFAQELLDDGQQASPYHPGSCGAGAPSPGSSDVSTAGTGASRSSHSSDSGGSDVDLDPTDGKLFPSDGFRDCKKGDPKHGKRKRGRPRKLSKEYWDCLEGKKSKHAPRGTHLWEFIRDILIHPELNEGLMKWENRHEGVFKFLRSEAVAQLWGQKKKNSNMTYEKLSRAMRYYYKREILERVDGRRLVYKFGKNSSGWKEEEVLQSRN
The following applies: protein: recombinant; tags: N-terminal GST; dsDNA, one strand shown. Put shortly:
as §1

Assay [17] deals with ETV1 (Homo sapiens, UniProt P50549 1-477). As to conditions: protein: recombinant; tags: N-terminal GST; dsDNA, one strand shown. Put shortly:
as §1

Sequence of ELF1 (P32519 whole entry): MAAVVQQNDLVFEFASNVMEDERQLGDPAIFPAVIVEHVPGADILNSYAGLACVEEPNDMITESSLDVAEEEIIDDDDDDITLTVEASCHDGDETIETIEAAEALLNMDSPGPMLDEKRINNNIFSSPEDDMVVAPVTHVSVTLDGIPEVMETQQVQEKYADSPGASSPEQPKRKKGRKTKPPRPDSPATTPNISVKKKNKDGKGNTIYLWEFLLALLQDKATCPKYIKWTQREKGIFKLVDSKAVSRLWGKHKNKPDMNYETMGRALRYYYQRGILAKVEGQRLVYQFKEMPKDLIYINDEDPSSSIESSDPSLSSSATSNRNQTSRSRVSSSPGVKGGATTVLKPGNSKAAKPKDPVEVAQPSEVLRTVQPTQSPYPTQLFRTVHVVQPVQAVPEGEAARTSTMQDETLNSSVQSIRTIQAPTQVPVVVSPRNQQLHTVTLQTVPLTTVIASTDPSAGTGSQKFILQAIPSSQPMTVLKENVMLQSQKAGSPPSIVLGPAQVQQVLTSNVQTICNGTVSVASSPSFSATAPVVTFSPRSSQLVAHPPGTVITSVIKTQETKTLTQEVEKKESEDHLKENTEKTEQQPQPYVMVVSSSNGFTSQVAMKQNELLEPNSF
Sequence of ETV1 (P50549 whole entry): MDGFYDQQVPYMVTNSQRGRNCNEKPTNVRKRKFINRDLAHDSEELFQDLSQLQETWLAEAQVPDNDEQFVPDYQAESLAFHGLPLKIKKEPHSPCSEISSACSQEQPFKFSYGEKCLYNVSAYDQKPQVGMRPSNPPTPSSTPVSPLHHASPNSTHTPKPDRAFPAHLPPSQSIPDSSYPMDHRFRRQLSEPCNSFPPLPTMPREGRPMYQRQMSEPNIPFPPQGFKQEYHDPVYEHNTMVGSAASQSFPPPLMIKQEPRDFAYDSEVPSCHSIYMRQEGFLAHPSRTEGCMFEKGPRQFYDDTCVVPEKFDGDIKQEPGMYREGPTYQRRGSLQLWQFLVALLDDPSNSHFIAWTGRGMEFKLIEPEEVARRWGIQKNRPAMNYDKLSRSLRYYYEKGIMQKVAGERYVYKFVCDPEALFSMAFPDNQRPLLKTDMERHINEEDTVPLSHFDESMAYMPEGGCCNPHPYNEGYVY
Sequence of SPIB (Q01892 whole entry): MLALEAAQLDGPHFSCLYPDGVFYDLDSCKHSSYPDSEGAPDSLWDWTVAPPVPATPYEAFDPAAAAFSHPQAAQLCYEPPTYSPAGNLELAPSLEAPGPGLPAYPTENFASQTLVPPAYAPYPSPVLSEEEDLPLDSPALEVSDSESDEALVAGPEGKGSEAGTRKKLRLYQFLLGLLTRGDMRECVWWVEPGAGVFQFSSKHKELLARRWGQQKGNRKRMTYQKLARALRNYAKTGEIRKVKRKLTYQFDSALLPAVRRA
Sequence of HSF1 (Q00613 whole entry): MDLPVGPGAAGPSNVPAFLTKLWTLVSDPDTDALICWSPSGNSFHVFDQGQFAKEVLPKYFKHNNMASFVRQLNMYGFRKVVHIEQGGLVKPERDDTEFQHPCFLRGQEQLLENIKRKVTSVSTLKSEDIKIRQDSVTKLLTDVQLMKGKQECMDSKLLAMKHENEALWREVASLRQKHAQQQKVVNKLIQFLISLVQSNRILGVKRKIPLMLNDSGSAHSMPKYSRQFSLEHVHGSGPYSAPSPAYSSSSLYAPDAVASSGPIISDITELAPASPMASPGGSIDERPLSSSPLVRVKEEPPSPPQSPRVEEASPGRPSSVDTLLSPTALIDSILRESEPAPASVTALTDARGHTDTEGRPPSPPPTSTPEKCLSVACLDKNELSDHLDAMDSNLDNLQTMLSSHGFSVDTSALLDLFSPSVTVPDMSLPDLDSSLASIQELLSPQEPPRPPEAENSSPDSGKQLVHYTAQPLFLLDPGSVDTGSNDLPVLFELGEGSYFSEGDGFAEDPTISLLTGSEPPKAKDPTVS

On to AAACGA, for which the binding signal in [1] was 1.07 fold enrichment (6-mer frequency, TF over GST control); in assay [2], 1.14 fold enrichment (6-mer frequency, TF over GST control); in assay [3], 1.17 fold enrichment (6-mer frequency, TF over GST control); in assay [4], 1.11 fold enrichment (6-mer frequency, TF over GST control); in [5], 1.08 fold enrichment (6-mer frequency, TF over GST control); in assay [6], 1.04 fold enrichment (6-mer frequency, TF over GST control). Further, the binding signal in [7] is 1.1 fold enrichment (6-mer frequency, TF over GST control); in assay [8], 1 fold enrichment (6-mer frequency, TF over GST control); in [9], 1.14 fold enrichment (6-mer frequency, TF over GST control); in assay [10], 1.09 fold enrichment (6-mer frequency, TF over GST control); in assay [11], 1.1 fold enrichment (6-mer frequency, TF over GST control); in [12], 1.09 fold enrichment (6-mer frequency, TF over GST control). In addition, the binding signal in assay [13] is 1.02 fold enrichment (6-mer frequency, TF over GST control); in assay [14], 1.08 fold enrichment (6-mer frequency, TF over GST control); in assay [15], 1.1 fold enrichment (6-mer frequency, TF over GST control); in assay [16], 1.11 fold enrichment (6-mer frequency, TF over GST control); in [17] it was 1.03 fold enrichment (6-mer frequency, TF over GST control).

Source of the values: article PMC7862700, “An all-to-all approach to the identification of sequence-specific readers for epigenetic DNA modifications on cytosine”.
